From PubChem
The list is not random: actives were taken first. Their share in the collection is about 5.3%.
MARV entry inh = blocks Marburg virus binding to or entry into cells; Marburg virus pseudotyped entry inhibition, cell reporter; Potency, µM (top dose mostly 37.8 µM), for inactives: at the top dose activity change, negative = inhibition, most hits filed as inhibitors; actives 1.8% (n = 300,000); AID 540276; calls by dose curve; tested in HEK293 cells
FMDV antiviral = blocks foot and mouth disease virus; AID 1159524; Potency, µM (top dose mostly 57.9 µM), without a hit: top-dose activity change, negative = inhibition, most hits filed as inhibitors; FMDV antiviral cell-based qHTS; actives 1.2% (n = 410,000); calls by dose curve; tested in HEK293T cells; further: read-out not given here; nearly all actives have a fitted effect of over 45% in size
Lassa entry inh = Lassa virus entry inhibition; Lassa virus pseudotype entry inhibition, cell reporter; Potency, µM (series often up to 37.9 µM), inactives show at the highest dose activity change, negative = inhibition, most hits filed as inhibitors; actives 1.2% (n = 300,000); AID 540256; calls by dose curve; tested in HEK293 cells; further: nearly all actives have a fitted effect of over 50% in size
VACV Venus inh = vaccinia inhibition (Venus reporter); Vaccinia virus Venus reporter expression, fluorescence; Potency, µM (titrated, usually from 36.5 µM), for inactives: top-dose activity change, negative = inhibition, usual class: inhibitors; AID 720580; actives 0.46% (n = 330,000); calls by dose curve; tested in A549 cells; further: nearly all actives have a fitted effect of over 30% in size
HCV inhibitor = inhibitors of hepatitis C virus infection; Huh7.5.1 HCVcc-Cre infection, luciferase reporter, 44 h; Potency, µM (series often up to 41.8 µM), without a hit: at the highest dose activity change, negative = inhibition, actives largely listed as inhibitors; actives 3.4% (n = 340,000); active means well fitted inhibition curve with a large enough effect; inconclusive means small, poorly fitted or top-dose-only effect, or another doubt; inactive means no such curve, though single readings can be large or run the other way
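Seed cells (1,000/well) for 4 h; treat with compound and infect with HCVcc-Cre, moi about 0.5. Incubate 44 h, then detect luciferase activity.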
Vaccinia mCherry = inhibitors of vaccinia virus infection (mCherry reporter signal). Vaccinia virus mCherry reporter infection, fluorescence. Potency, µM (titrated, usually from 36.5 µM), inactives show at the highest dose activity change, negative = inhibition, hits mostly inhibitors. actives 0.63% (n = 310,000); calls by dose curve; tested in A549 cells; further: nearly all actives have a fitted effect of over 35% in size
The depositor's hits bear a star; i = inactive; ? = inconclusive; · = not tested or not shown; [ ] = another dose, or the depositor's remark. On the % scale 0 is the no-effect control and ±100 the full control effect; potency means the concentration at half of the fitted maximal effect.

SMILES | MARV entry inh | FMDV antiviral | Lassa entry inh | VACV Venus inh | HCV inhibitor | Vaccinia mCherry
Cc1nc2ccccc2cc1OCc1ccc(Cl)cc1 | ? | ? | 0% | · | 7.1µM* | ·
COc1ccc(OC)c(Nc2cc(C)nc3ccccc23)c1 | ? | ? | -24% | · | ? | ·
CC(/C=N/Nc1nc(C)cc(=O)[nH]1)=C\c1ccccc1 | · | 5% | · | · | 3% | ·
Cc1onc(-c2ccccc2)c1C(=O)N/N=C/c1cc(Br)c(Br)o1 | ? | 25µM* | ? | 0% | -16% | i
CCOc1ccc(NC(=O)Nc2cccn(Cc3ccccc3)c2=O)cc1 | -20%[46.1 µM] | ? | ? | ? | 10µM* | ?
CCCC[C@H]1CN2[C@H](c3ccc(Br)cc3)[C@H](C)CC[C@H]2C(=O)O1 | 2%[14.2 µM] | · | · | · | · | ·
Cc1c(NC(=O)Cc2ccc(F)cc2)cccc1-c1nc2cccnc2s1 | -1%[46.1 µM] | -21% | -10%[46.1 µM] | -14% | · | -15%
CC1CCN(CC(=O)n2c3c(c4ccccc42)CCCC3)CC1 | ? | · | ? | -8% | ? | -28%
Cc1cccc(N2CCN(C(=O)C3CCN(S(=O)(=O)N4CCOCC4)CC3)CC2)c1C | 0% | ? | ? | · | 10µM* | ·
O=C(COc1ccc(S(=O)(=O)Nc2ccccc2)cc1)NCc1ccncc1 | ? | 11% | 2.6µM* | -16% | 3% | -3%
Cc1cc2cc3c(cc2nc1SCC(=O)N1c2ccccc2CC1C)OCO3 (centres undefined) | ? | 0% | ? | -13% | 4µM* | ·
O=C(Nc1ccc(S(=O)(=O)N2CCCCC2)cc1)c1ccc(CN2CCOCC2)cc1 | 8.2µM* | · | ? | ? | 2.8µM* | -29%
COC(=O)[C@H](c1ccccc1)N1CCCCCC1 | 10%[46.1 µM] | · | · | · | · | ·
COc1ccc2c(=O)c(C(=O)NCCc3ccc(OC)c(OC)c3)c[nH]c2c1 | 7.3µM* | ? | ? | · | -27% | ·
O=C(NC1CCCN(Cc2ccc(Cl)cc2)C1)c1ccoc1 (centres undefined) | -7%[46.1 µM] | -26% | 6%[46.1 µM] | -9% | -9% | i
Oc1ccc(N2CCN(c3nc(-c4cccs4)nc4ccccc34)CC2)cc1 | ? | -14% | 11%[46.1 µM] | 7% | ? | -14%
COc1ccc(Br)cc1-c1noc(-c2ccccc2)n1 | 6% | 19% | 3% | -23% | -16% | ·
COc1ccc(-c2csc(NC(=O)CN3C(=O)C4CCCCC4C3=O)n2)c(OC)c1 (centres undefined) | 2% | ? | -26% | -30% | 11µM* | ?
CCN1CCN(CCNC(=O)c2ccc(/C=C3/Sc4ccccc4N(Cc4cccc(Cl)c4)C3=O)cc2)CC1 | ? | -27% | ? | ? | 11µM* | -22%
CCn1nc(C)cc1C(=O)NCCN1Cc2ccccc2OC(c2ccccc2F)C1 (centres undefined) | · | ? | · | -7% | · | -20%
O=c1[nH]c2ccc(Cl)cc2c(-c2ccccc2)c1N1CCN(c2ccccn2)CC1 | 2.3µM* | 8% | ? | -18% | ? | -5%
O=c1cc(-c2ccco2)oc2c1ccc1ccccc12 | 9% | -15% | ? | -7% | ? | -10%
Cc1cc(C)cc(N(C(=O)c2sc(C)nc2C)C(C(=O)NCc2ccco2)c2ccccc2)c1 (centres undefined) | ? | · | ? | -12% | 23% | -22%
COCc1cc(C)nc2sc(C(=O)Nc3ccccc3F)c(N)c12 | · | 33% | · | · | 10µM* | ·
O=C(Nc1ccc2nc(N3CCOCC3)sc2c1)c1cc2ccccc2o1 | · | -29% | · | -9% | · | ?
SMILES | MARV entry inh | FMDV antiviral | Lassa entry inh | VACV Venus inh | HCV inhibitor | Vaccinia mCherry
CCN(CC)CCOc1ccc(/C(=C(\Cl)c2ccccc2)c2ccccc2)cc1 | · | ? | · | ? | 11µM* | ?
COc1ccc(C(=O)/C=C/c2ccccc2)c(OC)c1 | · | -17% | · | ? | -1% | ?
c1ccc(C[n+]2c(-c3ccccc3)csc2Nc2ccccc2)cc1 | 19% | -27% | 8% | -7% | ? | i
CCOc1cc(/C=C2\C(=O)ON=C2c2ccccc2)cc(Br)c1O | 2%[46.1 µM] | 11µM* | -3% | 61% | -17% | 5%
CN1Cc2c(C(=O)OC(C)(C)C)ncn2-c2ccsc2C1=O | · | -22% | · | · | · | ·
COCCCN1C(=O)C(CC(=O)NCC2CCCCC2)CC(C(=O)N2CCOCC2)=C1C (centres undefined) | · | -10% | · | 4% | · | -14%
O=C(c1cc([N+](=O)[O-])ccc1N1CCCCC1)N1CCc2ccccc21 | 4.5µM* | -5% | ? | -23% | ? | -15%
COc1ccc(N2CCN(C(=O)CCNS(=O)(=O)c3cccs3)CC2)cc1 | 9% | · | -2% | 13µM* | -14% | ?
C#CCN(C[C@H]1[C@H](OC(=O)NCCCCCC)[C@H](OC(=O)NCCCCCC)C[C@@H](C(=O)OC)[C@H]1C(=O)OC)S(=O)(=O)c1ccc(C)cc1 | · | -11% | · | ? | · | -11%
C=CCN1C(=O)[C@]2(OCCC=C[C@@H]2C)c2cc(OC)ccc21 | 37%[14.2 µM] | · | · | · | · | ·
Cc1cc(N2CCN(c3ccccc3)CC2)nc(-c2ccccc2)n1 | -7% | -8% | ? | -22% | ? | -13%
O=C(NC1CCCCC1)c1ccc(S(=O)(=O)N2CCCCC2)cc1 | 3% | -9% | 2.1µM* | · | -8% | ·
C/C(CCN1CCCc2nc(C)c(C)cc21)=N\OC[C@@H](O)[C@H]1O[C@@H]2OC(C)(C)O[C@@H]2[C@H]1O | -8%[14.2 µM] | · | · | · | · | ·
O=C1CC(c2ccccc2)Cc2[nH]c(=O)c(C(=O)Nc3cccc(Cl)c3)cc21 (centres undefined) | · | -14% | 8%[46.1 µM] | -10% | · | -9%
O=C1NC2c3c(I)sc(I)c3C(=O)C2O1 (centres undefined) | ? | 40µM* | 13µM* | ? | ? | 10µM*
COc1cc(N(C)C)c(OC)cc1C=O | · | · | · | -3% | · | -14%
OC(CN1CCOCC1)c1ccccc1 (centres undefined) | · | · | · | -20% | · | i
Cc1ccc2[nH]c(=O)c(CN(CCCN(C)C)C(=O)Nc3ccc(Cl)cc3)cc2c1 | ? | -14% | ? | · | 10µM* | ·
COC(=O)c1ccccc1NC(=O)CN(c1ccc(Cl)cc1)S(=O)(=O)c1ccc(OC)cc1 | 18%[46.1 µM] | -3% | 3%[46.1 µM] | -13% | · | -15%
Cc1cc(N2CCOCC2)nc(SCc2c(Cl)cccc2Cl)n1 | -24% | -14% | -21% | ? | 11µM* | ?
CC(C)CC1OC(C(C)C)Cc2[nH]c(=S)[nH]c(=O)c21 (centres undefined) | · | 0% | · | 0.013µM* | · | ·
COc1ccc(-c2cc(C(=O)O)c3c(C)nn(-c4ccccn4)c3n2)cc1 | 1% | -17% | -5% | -8% | 13% | ·
CC(C)[n+]1ccn(C2=C([O-])c3ccccc3C(=O)/C2=N\S(=O)(=O)c2ccccc2)c1 | ? | ? | 2% | ? | ? | ?
CCN(Cc1ccncc1)Cc1ccc2c(c1)CN(C(=O)c1cccc(-n3nc(C)cc3C)c1)CCO2 | · | -1% | · | -2% | · | -11%
COc1cc(/C=N/N=C(N)N)ccc1OCc1ccccc1Cl | · | -39% | · | · | 14µM* | ·
COc1ccc(CCC(=O)NO)cc1 | · | · | · | -14% | · | -8%
